Most compounds without a hit are left out; they make up all but 4.2% or so of the library.
NLRP3 yeast inh: NALP3 inflammasome inhibitors in reconstituted yeast, primary screen, luminescence, uHTS; Yeast reconstituted NLRP3/ASC/caspase-1, beta-gal luminescence, 24 h; inhibition, % at 10 µM; 330,000 compounds, 0.39% hits; AID 2825, 2010;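 active = inhibition of 50% or more; inactive = inhibition below 50%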;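 also: plate controls were induced DMSO wells for no effect and uninduced yeast grown without galactose for full effect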
PfHsp90 set2: growth inhibition of PfHsp90-expressing yeast, primary screen, antimalarial PfHsp90 inhibitor project, S. cerevisiae, BacTiter-Glo luminescence, single point, set 2. BacTiter-Glo ATP, 48 h; yeast lacking PDR1 and PDR3 efflux regulators. 310,000 compounds, 0.32% hits. inhibition, % at 9.4 µM;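 active = every replicate shows inhibition above about 80%, whatever the replicate mean, limit read from the data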;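 also: 0% = DMSO neutral controls and 100% = 20 µM radicicol positive controls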
tim10-1 inh: growth inhibitors of tim10-1 mutant yeast, primary screen, luminescence, uHTS; 330,000 compounds, 2.2% hits; S. cerevisiae tim10-1 ts strain growth, BacTiter-Glo, 24 h; AID 463190, 2010; inhibition, % at 20 µM;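 active = inhibition of at least 40%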;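 also: mutant grown at 25 °C; 0% = DMSO wells with yeast and 100% = wells holding no yeast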
TIM10 inh: growth inhibitors of isogenic TIM10 control yeast, primary screen, counter-screen for tim10-1 yeast inhibitor project, luminescence, uHTS | AID 463195, 2010 | 330,000 compounds, 1.4% hits | inhibition, % at 10 µM | S. cerevisiae TIM10 strain growth, BacTiter-Glo luminescence, 24 h;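 active = inhibition of 40% or more at the single tested concentration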;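 also: wild-type TIM10 isogenic control strain grown at permissive 25 °C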
NALP1 yeast inh: NALP1 inflammasome inhibitors in reconstituted yeast, colorimetric, S. cerevisiae, triplicate retest. S. cerevisiae NALP1/ASC/caspase-1 growth, X-gal OD620, 72 h. inhibition, % at 10 µM. 280,000 compounds, 0.61% hits. AID 2071, 2009; in the data active = inhibition mostly above about 24%, no sharp cut-off; inactive = mostly below about 32%
tim23-1 inh: growth inhibitors of tim23-1 mutant yeast, primary screen, luminescence, uHTS | S. cerevisiae tim23-1 growth, BacTiter-Glo luminescence, 24 h | AID 463212, 2010 | inhibition, % at 20 µM | 330,000 compounds, 1.3% hits;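 active = growth inhibition of the mutant yeast at or above 50%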;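 also: temperature-sensitive mutant grown at 25 °C; plate controls were DMSO-treated mutant yeast for no effect and medium wells lacking yeast for full effect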
tim10-1 confirm: growth inhibitors of tim10-1 mutant yeast, confirmation, single concentration, luminescence, S. cerevisiae. shares compounds with tim10-1 inh. S. cerevisiae tim10-1 ts strain growth, BacTiter-Glo, 24 h. inhibition, % at 20 µM. 7,400 compounds, 56% hits. AID 463213, 2010;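 active = inhibition of yeast growth at or above a set limit in either of two repeat tests at 20 µM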;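 also: tim10-1 mutant grown at permissive 25 °C to find synthetic lethal compounds; 0% = DMSO yeast wells and 100% = medium wells without yeast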
* = called active by the depositor; . = no result given.

SMILES	NLRP3 yeast inh	PfHsp90 set2	tim10-1 inh	TIM10 inh	NALP1 yeast inh	tim23-1 inh	tim10-1 confirm
COC(=O)C1=C(C)N=c2s/c(=C3\C(=O)Nc4ccccc43)c(=O)n2C1c1ccccc1 (centres undefined)	36	.	40*	18	6	39	8
Cc1cc(C)nc(SCC(=O)N/N=C/c2cccs2)n1	1	-3	-10	0	30	-6	.
O=C(NC(=S)NCCc1ccc(Cl)cc1)c1ccco1	30	7	48*	35	18	30	24
COc1ccc(-c2csc(CCn3nc(C)cc3C)n2)cc1OC	2	2	-1	-3	-29	19	.
Cc1ccc(C(=O)NC(C)c2ccc(-n3ccnc3)cc2)o1 (centres undefined)	9	.	-11	9	.	-6	.
O=[N+]([O-])c1cc(/C=N/O)ccc1SCc1ccccc1Cl	14	.	47*	35	1	16	22
O=[N+]([O-])c1ccccc1Nc1c2ccccc2nc2ccccc12	1	-12	-6	5	-4	1	.
C(=C\c1ccccc1)/CSc1nnc(-c2cnccn2)n1Cc1ccco1	9	-20	3	8	23	29	.
O=c1nc2onnc2c(C=NO)[nH]1	.	-8	.	.	.	.	.
COc1ccc(OCCOC(=O)c2cccs2)cc1	31	.	9	-10	15	-7	.
Cc1cccc(/C(N)=N/OC(=O)COc2ccc(Cl)cc2)c1	26	.	50*	21	20	27	46*
Cc1cc(NCC(c2ccccc2)c2ccccc2)n2ncnc2n1	17	14	-17	-10	9	22	.
CC1=Nc2cc(C(=O)NCc3ccco3)ccc2Sc2ccc(C)cc21	13	-5	44*	14	-48	34	30
Cc1cc(C(F)(F)F)n(-c2nc(C(=O)N/N=C/c3ccc(F)cc3)cs2)n1	21	.	42*	15	9	12	20
COc1cc2c(cc1NC(=S)Nc1cccc(C(F)(F)F)c1)oc1ccccc12	15	.	40*	36	-4	40	23
CC(CCC(=O)NN)C1CCC2C3CCC4CC(O)CCC4(C)C3CCC12C (centres undefined)	.	5	.	.	.	.	.
CC(C)n1c(O)c(N=NC(=O)Cn2ccc(C(F)(F)F)n2)c2ccccc21	-11	-9	44*	15	-6	8	28
O=S(=O)(Nc1ccc2c(c1)oc1ccccc12)N1CCCC1	12	18	48*	39	11	22	27
CC(=O)c1ccc(OCc2cc(C(=O)N3CCC(c4ccncc4)CC3)no2)cc1	17	8	44*	5	9	1	-39
N/C(=N\OC(=O)CCCc1ccccc1)c1cccc([N+](=O)[O-])c1	-7	5	46*	35	31	32	42*
CC(NC(=O)CCN1C(=O)c2ccccc2C1=O)c1ccc2c(c1)CCCC2 (centres undefined)	21	1	26	22	35	23	.
CC(OC(=O)CNS(=O)(=O)c1ccc(C#N)cc1)C(=O)Nc1cccc(C#N)c1 (centres undefined)	21	22	-17	6	.	-2	.
Cc1ccc(OC(C)C(=O)N=Nc2c(O)[nH]c3ccc([N+](=O)[O-])cc23)cc1 (centres undefined)	-2	18	44*	19	-4	-1	15
Brc1ccc(/C=N/Nc2ccc3ccccc3n2)cc1	19	2	48*	16	18	35	14
Cc1c2c(c(C)n1C)C(C(=O)NC1CCCCC1)N(Cc1ccccc1)C2=O (centres undefined)	22	-12	45*	19	21	36	39*
SMILES	NLRP3 yeast inh	PfHsp90 set2	tim10-1 inh	TIM10 inh	NALP1 yeast inh	tim23-1 inh	tim10-1 confirm
COc1cccc(NC(=O)CN(C)C(C)C(=O)NC(=O)NC2CCCCC2)c1 (centres undefined)	12	4	9	4	.	25	.
COc1cccc(-n2c(SCC(N)=O)nnc2-c2c[nH]c3ccccc23)c1	4	28	0	-10	-26	-1	.
O=C1C2C(c3ccccc3)CC=CC2[C@H](c2cccc([N+](=O)[O-])c2)N1Cc1ccccc1 (some centres undefined)	15	-6	25	9	10	9	.
COc1ccc(C(=O)C2CCCN(C(=O)Cc3c(C)noc3C)C2)cc1OC (centres undefined)	15	15	3	-1	-8	10	.
CCOc1cc(S(=O)(=O)Nc2ccc(CC)cc2)ccc1Cl	21	.	59*	33	-2	46	25
O=C(OCc1ccc([N+](=O)[O-])cc1)C1CC(=O)N(CCc2ccccc2)C1 (centres undefined)	3	.	43*	18	.	27	17
CCN1C(=O)[C@@H]2[C@@H](c3ccc(-c4ccc(C(C)=O)cc4)cc3)N3CCCC[C@@]3(C(=O)OC)[C@@H]2C1=O	26	-13	2	10	.	19	.
S=C(Nc1ccccc1)Nc1nccs1	45	0	42*	18	12	32	18
COc1cc2c(cc1OC)CN(c1ccc([N+](=O)[O-])cc1Cl)CC2	20	8	41*	30	12	37	50*
O=C(CSc1nc(-c2ccccc2)cs1)N1CCN(C(=O)c2ccco2)CC1	2	-29	44*	15	10	19	26
Cc1noc(C)c1C(=O)N1CCN(S(=O)(=O)c2cccc(Cl)c2Cl)CC1	17	10	9	-9	-4	23	.
CCOC(=O)c1sc2nc(N3CCOCC3)c3c(c2c1N)CCC3	21	.	32	32	12	42	.
CC(C)(C)NC(=S)N/N=C\c1ccc(-c2ccc([N+](=O)[O-])cc2)o1	9	.	40*	33	.	45	33*
COc1cc(C)c(S(=O)(=O)N2CCOCC2)cc1C	43	21	-6	5	44	5	.
N/C(=N\OC(=O)c1ccccc1)c1cccnc1	-4	.	14	-3	-10	8	.
CC(C)N(Cc1nc(-c2ccccc2)no1)C(=O)c1ccc2c(c1)OCO2	14	.	81*	20	5	34	24
CS(=O)(=O)N1CCN(c2ccc(NC(=O)c3ccccc3)cc2)CC1	2	15	-5	14	16	-4	.

Screening results as filed in PubChem.
